# Laboratory results as given in PubChem BioAssay (Tox21).
# Unmarked numbers belong to inactive results. Results filed as inconclusive are left out. Entries that show only a call come without a potency. The source made the active and inactive calls. Unless noted, the call rests on the fitted dose curve; in most records, active means well fitted curve in the direction sought with a large enough effect in the repeat runs; inconclusive means weak or mixed curves; inactive means no such curve, though single readings can be large; an effect the other way counts as inactive or inconclusive.
# Legend:
# [1] = qHTS assay to identify small molecule antagonists of the estrogen receptor alpha (ER-alpha) signaling pathway using the BG1 cell line in the presence of 0.1 nM 17-beta-estradiol - cell viability counter screen (AID 1259241); further: nearly all actives have a fitted effect of over 40% in size
# Procedure, shortened: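 The cell line endogenously expresses full-length ER-alpha and carries four EREs driving luciferase. Cells are cultured 5 days hormone-free, treated 22 hr with compounds and 0.1 nM estradiol, then viability is read by fluorescence.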
# [2] = qHTS assay to identify small molecule antagonists of the androgen receptor (AR) signaling pathway using the MDA cell line in the presence of 0.5 nM R1881 - cell viability counter screen (AID 1259242); further: nearly all actives have a fitted effect of over 45% in size
# Procedure, shortened: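 R1881 at 0.5 nM final stimulated MDA-kb2 cells during 16 hr compound treatment at 37C. Cytotoxicity read: CellTiter-Fluor fluorescence after 30 min.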
# [3] = target: Androgen receptor (Homo sapiens) (UniProt P10275); test: qHTS assay to identify small molecule antagonists of the androgen receptor (AR) signaling pathway using the MDA cell line in the presence of 0.5 nM R1881 (AID 1259243); further: nearly all actives have a fitted effect of over 50% in size; further: potency means the concentration at half of the fitted maximal effect
# Procedure, shortened: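 We exposed MDA-kb2 cells to compounds under 0.5 nM R1881 stimulation for 16 hr at 37C and quantified MMTV-driven luciferase by luminescence.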
# [4] = target: Estrogen receptor (Homo sapiens) (UniProt P03372); test: qHTS assay to identify small molecule antagonists of the estrogen receptor alpha (ER-alpha) signaling pathway using the BG1 cell line in the presence of 0.1 nM 17-beta-estradiol (AID 1259244); further: nearly all actives have a fitted effect of over 50% in size
# Procedure, shortened: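 VM7Luc4E2; 4xERE-luciferase; 0.1 nM E2 final; 22 h co-incubation, 37C; ONE-Glo luminescence after 30 min at room temperature.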
# [5] = qHTS assay to identify small molecule HDAC inhibitors (AID 1259364);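 further: wild-type HCT-116 cells with endogenous class I/II HDAC activity; top concentration of the series differs between compounds; nearly all actives have a fitted effect of over 45% in size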
# Procedure, shortened: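 Relative class I and II HDAC activity is taken from the luminogenic signal in HCT-116 cells, with compound exposure 2 hr and reagent development 30 min at room temperature.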
# [6] = qHTS assay to identify small molecule HDAC inhibitors - cell viability counter screen (AID 1259365); further: series mostly up to about 92 µM; nearly all actives have a fitted effect of over 50% in size
# Procedure, shortened: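 Viability readout: CellTiter-Glo luminescence. Wild-type HCT-116 cells, 2hr compound treatment following overnight attachment at 37 C.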
# [7] = qHTS assay to identify small molecule agonists of the sonic hedgehog signaling (Shh) pathway - cell viability counter screen (AID 1259366); further: nearly all actives have a fitted effect of over 50% in size
# Procedure, shortened: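 Viability measured fluorometrically (CellTiter-Fluor, 1hr, 37C) in 3T3 Gli1-Luc reporter cells after 23hr compound exposure within a 24hr incubation at 37C/5% CO2.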
# [8] = qHTS assay to identify small molecule antagonists of the sonic hedgehog signaling (Shh) pathway - cell viability counter screen (AID 1259367); further: nearly all actives have a fitted effect of over 55% in size; further: potency means the concentration at half of the fitted maximal effect
# Procedure, shortened: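 After a 4 hr settling period, 3T3 Gli1-Luc cells were treated with DMSO-dissolved chemicals and conditioned medium, kept 24 hr at 37C in 5% CO2, and assayed for viability by CellTiter-Fluor fluorescence following 1 hr reagent incubation.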
# [9] = qHTS assay to identify small molecule antagonists of the sonic hedgehog signaling (Shh) pathway (AID 1259369; calls by dose curve; further: nearly all actives have a fitted effect of over 45% in size)
# Procedure, shortened: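 Conditioned medium drives Shh signalling in 3T3Gli1-Luc cells; compounds in DMSO co-applied, 24hr at 37 C, then luciferase luminescence.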
# [10] = target: Estrogen receptor beta (Homo sapiens) (UniProt Q92731); test: qHTS assay to identify small molecule agonists of the estrogen receptor beta (ER-beta) signaling pathway (AID 1259377; active means well fitted activation curve with a large enough effect in the signal ratio in the repeat runs, not every such curve was filed as active; the % refers to the signal ratio)
# Procedure, shortened: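 A UAS-controlled beta-lactamase reporter in ER-beta-UAS-bla HEK293T cells reports receptor activation. Compounds act for 16 hr at 37C in 2% charcoal-stripped serum, and a FRET substrate is read by fluorescence after 2 hours.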
# [11] = target: Estrogen receptor beta (Homo sapiens) (UniProt Q92731); test: qHTS assay to identify small molecule antagonists of the estrogen receptor beta (ER-beta) signaling pathway (AID 1259378; active means well fitted inhibition curve with a large enough effect in the signal ratio in the repeat runs, not every such curve was filed as active; the % refers to the signal ratio)
# Procedure, shortened: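 ER-beta-UAS-bla HEK293T (GripTite) cells in 2% charcoal-stripped FBS medium were preincubated 6 hr at 37C, dosed with compound, then stimulated with 1 nM E2 (final) for 16 hr; beta-lactamase reporter read by B/G FRET fluorescence after 2 hr substrate loading.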
# [12] = qHTS assay to identify small molecule agonists of the androgen receptor (AR) signaling pathway in the presence of an antagonist - cell viability counter screen (AID 1259379);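 further: MDA-kb2 human breast cancer cells carrying an MMTV luciferase reporter; series mostly up to about 92 µM; nearly all actives have a fitted effect of over 25% in size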
# Procedure, shortened: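 A CellTiter-Fluor read-out measured viability of MDA-kb2 reporter cells (MMTV promoter with AR and GR response elements). Treatment: nilutamide 3.0uM final with compounds at 15 concentrations, 16 hr, 37C, 0% CO2.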
# [13] = qHTS assay to identify small molecule agonists of the estrogen receptor beta (ER-beta) signaling pathway - cell viability counter screen (AID 1259380); further: nearly all actives have a fitted effect of over 30% in size
# Procedure, shortened: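 Cells used were ER-beta-UAS-bla HEK293T in medium with 2% charcoal-stripped FBS. They were treated for 16 hr at 37C. Viability came from CellTiter-Glo luminescence.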
# [14] = target: Androgen receptor (Homo sapiens) (UniProt P10275); test: qHTS assay to identify small molecule agonists of the androgen receptor (AR) signaling pathway in the presence of an antagonist (AID 1259381; calls by dose curve; further: nearly all actives have a fitted effect of over 15% in size)
# Procedure, shortened: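 Using human MDA-kb2 cells with an MMTV promoter–luciferase construct (AR and GR response elements), agonist activity is scored under 3.0uM nilutamide (final) co-treatment; 16hr incubation, 37C, luminescence readout via ONE-Glo.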
# [15] = qHTS assay to identify small molecule antagonists of the estrogen receptor beta (ER-beta) signaling pathway - cell viability counter screen (AID 1259382); further: series mostly up to about 92 µM; nearly all actives have a fitted effect of over 55% in size
# Procedure, shortened: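 Agonist-stimulated (1nM E2) ER-beta-UAS-bla HEK293T cells are incubated with library compounds for 16 hr at 37C. Cell viability is then assessed in the reporter-assay wells by adding CellTiter-Glo and reading luminescence after 30 min.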
# [16] = target: Estrogen receptor (Homo sapiens) (UniProt P03372); test: qHTS assay to identify small molecule agonists of the estrogen receptor alpha (ER-alpha) signaling pathway in the presence of an antagonist (AID 1259383; calls by dose curve; further: top concentration of the series differs between compounds; nearly all actives have a fitted effect of over 15% in size)
# Procedure, shortened: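 Using VM7Luc4E2 cells seeded 24hr before treatment, antagonist ICI-182,780 (10.0nM final) was added, followed by compounds at 15 concentrations. Plates incubated 22hr; ONE-Glo luminescence quantified reporter activity.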
# [17] = qHTS assay to identify small molecule agonists or antagonists of the thyroid stimulating hormone receptor (TSHR) signaling pathway - wild type cell line counter screen (AID 1259384; calls by dose curve)
# Procedure, shortened: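 Wild-type HEK293 cells were plated 18 h at 37 C/5% CO2, pin-dosed with compound plus Ro20-1724 medium, held 30 min at room temperature, then given cAMP-d2 and anti-cAMP-cryptate; fluorescence was read after 1 h. Fifteen concentrations, triplicate.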
# [18] = target: Thyrotropin receptor (Homo sapiens) (UniProt P16473); test: qHTS assay to identify small molecule antagonists of the thyroid stimulating hormone receptor (TSHR) signaling pathway (AID 1259385; calls by dose curve; further: nearly all actives have a fitted effect of over 20% in size)
# Procedure, shortened: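 TSHR-HEK293 cells were plated and held 18 h at 37C/5% CO2, then given compound plus Ro20-1724 and stimulated with TSH at 1.5 ng/mL final. After 30 min at room temperature, cAMP was detected with cAMP-d2/anti-cAMP-cryptate (1 h) by fluorescence.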
# [19] = qHTS assay to identify small molecule agonists of the sonic hedgehog signaling (Shh) pathway (AID 1259368; calls by dose curve;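 further: NIH/3T3-derived 3T3Gli1-Luc cells carrying a stable Gli1-driven firefly luciferase reporter; series mostly up to about 92 µM; nearly all actives have a fitted effect of over 15% in size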)
# Procedure, shortened: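 Mouse fibroblast (NIH/3T3) reporter cells with stably integrated Gli1-Luc were treated 24 hr with compound; firefly luciferase luminescence served as the read-out.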
# Androgen receptor (Homo sapiens), sequence (P10275 whole entry, looked up): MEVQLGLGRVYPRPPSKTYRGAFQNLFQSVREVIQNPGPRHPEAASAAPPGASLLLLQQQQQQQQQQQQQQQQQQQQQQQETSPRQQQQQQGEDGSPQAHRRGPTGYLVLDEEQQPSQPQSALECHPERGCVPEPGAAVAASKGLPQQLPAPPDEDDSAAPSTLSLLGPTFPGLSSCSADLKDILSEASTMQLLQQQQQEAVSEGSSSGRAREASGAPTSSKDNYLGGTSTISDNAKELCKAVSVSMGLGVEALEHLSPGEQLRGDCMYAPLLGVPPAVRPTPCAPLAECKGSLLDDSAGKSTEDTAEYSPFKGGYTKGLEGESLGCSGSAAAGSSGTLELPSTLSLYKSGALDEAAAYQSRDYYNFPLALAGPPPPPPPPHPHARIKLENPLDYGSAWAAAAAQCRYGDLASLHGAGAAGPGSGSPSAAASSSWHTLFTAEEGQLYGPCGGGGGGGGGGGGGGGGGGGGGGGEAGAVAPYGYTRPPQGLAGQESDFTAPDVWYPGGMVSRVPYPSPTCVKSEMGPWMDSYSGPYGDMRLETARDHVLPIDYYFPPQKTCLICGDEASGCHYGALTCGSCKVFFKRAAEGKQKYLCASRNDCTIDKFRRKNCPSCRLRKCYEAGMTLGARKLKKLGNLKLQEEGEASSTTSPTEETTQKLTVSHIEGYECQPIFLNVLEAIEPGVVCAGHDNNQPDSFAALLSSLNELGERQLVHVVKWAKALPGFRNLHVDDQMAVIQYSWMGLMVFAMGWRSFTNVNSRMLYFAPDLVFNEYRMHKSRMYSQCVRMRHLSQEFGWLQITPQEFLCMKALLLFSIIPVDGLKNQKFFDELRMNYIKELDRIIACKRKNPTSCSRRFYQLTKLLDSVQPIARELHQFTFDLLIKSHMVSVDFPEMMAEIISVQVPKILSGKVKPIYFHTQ
# Thyrotropin receptor (Homo sapiens), sequence (P16473 whole entry, looked up): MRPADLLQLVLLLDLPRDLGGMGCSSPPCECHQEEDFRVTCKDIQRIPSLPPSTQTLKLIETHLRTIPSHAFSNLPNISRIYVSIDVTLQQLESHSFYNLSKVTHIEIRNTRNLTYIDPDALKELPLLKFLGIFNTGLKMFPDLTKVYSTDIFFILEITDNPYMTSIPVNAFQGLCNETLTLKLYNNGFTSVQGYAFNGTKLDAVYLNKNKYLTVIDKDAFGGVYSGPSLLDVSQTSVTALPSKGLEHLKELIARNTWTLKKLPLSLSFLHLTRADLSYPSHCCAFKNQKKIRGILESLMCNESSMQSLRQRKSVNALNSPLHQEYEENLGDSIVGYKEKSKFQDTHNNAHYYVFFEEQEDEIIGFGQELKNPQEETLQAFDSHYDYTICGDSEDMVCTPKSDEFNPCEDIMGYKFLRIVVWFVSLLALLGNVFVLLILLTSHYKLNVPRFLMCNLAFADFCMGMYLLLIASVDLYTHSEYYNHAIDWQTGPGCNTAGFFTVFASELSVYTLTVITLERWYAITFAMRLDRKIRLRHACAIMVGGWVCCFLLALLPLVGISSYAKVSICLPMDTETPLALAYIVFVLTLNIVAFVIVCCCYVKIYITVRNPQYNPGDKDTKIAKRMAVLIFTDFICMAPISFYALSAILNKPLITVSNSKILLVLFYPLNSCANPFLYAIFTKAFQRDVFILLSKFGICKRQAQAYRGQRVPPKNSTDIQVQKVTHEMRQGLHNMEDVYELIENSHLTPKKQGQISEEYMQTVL
# Estrogen receptor (Homo sapiens), sequence (P03372 whole entry, looked up): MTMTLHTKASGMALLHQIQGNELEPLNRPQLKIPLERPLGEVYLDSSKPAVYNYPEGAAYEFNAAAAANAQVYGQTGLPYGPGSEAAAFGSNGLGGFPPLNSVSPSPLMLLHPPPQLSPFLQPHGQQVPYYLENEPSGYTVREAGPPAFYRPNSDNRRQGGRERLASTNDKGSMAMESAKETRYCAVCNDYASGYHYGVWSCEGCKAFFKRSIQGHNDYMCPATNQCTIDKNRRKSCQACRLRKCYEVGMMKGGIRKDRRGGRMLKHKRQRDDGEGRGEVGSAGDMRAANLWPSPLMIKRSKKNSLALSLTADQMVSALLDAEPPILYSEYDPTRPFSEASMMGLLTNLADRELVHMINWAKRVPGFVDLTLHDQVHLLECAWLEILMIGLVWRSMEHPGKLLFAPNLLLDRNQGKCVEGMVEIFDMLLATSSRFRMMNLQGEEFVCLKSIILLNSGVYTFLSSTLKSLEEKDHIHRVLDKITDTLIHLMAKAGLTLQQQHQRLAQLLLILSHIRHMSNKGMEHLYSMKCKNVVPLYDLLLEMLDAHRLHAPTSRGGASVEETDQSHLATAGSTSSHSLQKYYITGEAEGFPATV
# Estrogen receptor beta (Homo sapiens), sequence (Q92731 whole entry, looked up): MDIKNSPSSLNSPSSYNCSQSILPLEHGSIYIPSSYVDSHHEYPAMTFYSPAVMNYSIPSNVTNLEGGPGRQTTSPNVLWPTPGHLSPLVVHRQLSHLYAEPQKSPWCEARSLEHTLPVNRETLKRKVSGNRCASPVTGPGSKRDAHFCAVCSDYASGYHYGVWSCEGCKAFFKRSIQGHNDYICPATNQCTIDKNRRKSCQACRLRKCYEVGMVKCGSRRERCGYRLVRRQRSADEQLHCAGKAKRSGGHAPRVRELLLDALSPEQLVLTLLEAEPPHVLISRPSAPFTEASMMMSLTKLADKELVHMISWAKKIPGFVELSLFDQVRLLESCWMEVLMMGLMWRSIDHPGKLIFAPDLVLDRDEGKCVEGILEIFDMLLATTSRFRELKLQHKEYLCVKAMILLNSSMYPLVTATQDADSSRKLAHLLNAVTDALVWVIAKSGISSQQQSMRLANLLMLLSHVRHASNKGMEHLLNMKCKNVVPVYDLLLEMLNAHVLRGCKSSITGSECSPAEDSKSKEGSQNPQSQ
compound,measurement,setting,value
CC1=C(C(=O)O)N2C(=O)[C@@H](N)[C@H]2SC1,"activity change, negative = cytotoxicity",[1],0.956% [at 19 µM]
same,"viability change, negative = cytotoxic",[2],2.31% [at 19 µM]
same,"activity, negative = inhibition",[3],15.5% [at 19 µM]
same,"activity change, negative = inhibition",[4],0.965% [at 19 µM]
same,"activity change, negative = inhibition",[5],5.61% [at 19 µM]
same,"activity change, negative = cytotoxicity",[6],3.22% [at 19 µM]
same,"viability change, negative = cytotoxic",[7],-3.69% [at 19 µM]
same,"viability change, negative = cytotoxic",[8],2.83% [at 19 µM]
same,"activity change, negative = inhibition",[9],-0.41% [at 19 µM]
same,activation,[10],1.69% [at 19 µM]
same,"activity, negative = inhibition",[11],20.1% [at 19 µM]
same,"activity change, negative = cytotoxicity",[12],-2.71% [at 19 µM]
same,"activity change, negative = cytotoxicity",[13],7.09% [at 19 µM]
same,activation,[14],-0.0648% [at 19 µM]
same,"activity change, negative = cytotoxicity",[15],15.3% [at 19 µM]
same,activation,[16],0.456% [at 19 µM]
same,cAMP activity change,[17],"2.64% [at 18.9 µM, active compounds read high]"
same,"activity change, negative = inhibition",[18],2.26% [at 19 µM]
CCC(=O)c1ccccc1,outcome,[1],inactive
same,outcome,[2],inactive
same,Potency,[3],inactive
same,Potency,[4],inactive
same,Potency,[5],inactive
same,outcome,[6],inactive
same,Potency,[7],inactive
same,outcome,[19],inactive
same,Potency,[9],inactive
same,outcome,[10],inactive
same,Potency,[11],inactive
same,Potency,[12],inactive
same,Potency,[13],inactive
same,Potency,[14],inactive
same,Potency,[15],inactive
same,Potency,[16],inactive
same,Potency,[17],inactive
same,Potency,[18],inactive
C#CCN1C(=O)COc2cc(F)c(N3C(=O)C4=C(CCCC4)C3=O)cc21,outcome,[1],inactive
same,outcome,[2],inactive
same,Potency,[3],inactive
same,Potency,[4],inactive
same,Potency,[5],inactive
same,outcome,[6],inactive
same,Potency,[7],inactive
same,Potency,[8],inactive
same,outcome,[19],inactive
same,outcome,[10],inactive
same,Potency,[12],inactive
same,Potency,[14],inactive
same,Potency,[15],inactive
same,Potency,[16],inactive
same,Potency,[17],inactive
same,Potency,[18],inactive
CCCCOP(=O)(O)OCCCC,outcome,[1],inactive
same,outcome,[2],inactive
same,Potency,[3],inactive
same,Potency,[4],inactive
same,Potency,[5],inactive
same,outcome,[6],inactive
same,Potency,[7],inactive
same,outcome,[19],inactive
same,Potency,[9],inactive
same,Potency,[11],inactive
same,Potency,[12],inactive
same,Potency,[13],inactive
same,Potency,[14],inactive
same,Potency,[15],inactive
same,Potency,[16],inactive
same,Potency,[17],inactive
same,Potency,[18],inactive
CC1(C)COP(Oc2ccccc2)OC1,outcome,[1],inactive
same,outcome,[2],inactive
same,Potency,[3],inactive
same,Potency,[5],inactive
same,outcome,[6],inactive
same,Potency,[7],inactive
same,Potency,[8],inactive
same,outcome,[19],inactive
same,Potency,[9],inactive
same,Potency,[12],inactive
same,Potency,[13],inactive
same,Potency,[14],inactive
same,Potency,[15],inactive
same,Potency,[17],inactive
same,Potency,[18],inactive
Cc1nc(N)nc(N)n1,outcome,[1],inactive
same,outcome,[2],inactive
same,Potency,[3],inactive
same,Potency,[4],inactive
same,Potency,[5],inactive
same,outcome,[6],inactive
same,Potency,[7],inactive
same,Potency,[8],inactive
same,Potency,[9],inactive
same,Potency,[12],inactive
same,Potency,[13],inactive
same,Potency,[15],inactive
same,Potency,[16],inactive
same,Potency,[17],inactive
CC(C)CC#N,outcome,[1],inactive
same,outcome,[2],inactive
same,Potency,[3],inactive
same,Potency,[4],inactive
same,Potency,[5],inactive
same,outcome,[6],inactive
same,Potency,[8],27.9 µM (active)
same,Potency,[9],inactive
same,outcome,[10],inactive
same,Potency,[12],inactive
same,Potency,[13],inactive
same,Potency,[14],inactive
same,Potency,[15],inactive
same,Potency,[16],inactive
same,Potency,[17],inactive
same,Potency,[18],inactive
O=CNC(N1CCN(C(NC=O)C(Cl)(Cl)Cl)CC1)C(Cl)(Cl)Cl (stereo unspecified),outcome,[1],inactive
same,outcome,[2],inactive
same,Potency,[3],30.6 µM (active)
same,Potency,[4],inactive
same,Potency,[5],inactive
same,outcome,[6],inactive
same,Potency,[7],inactive
same,outcome,[19],inactive
same,Potency,[9],inactive
same,outcome,[10],inactive
same,Potency,[11],inactive
same,Potency,[12],inactive
same,Potency,[14],inactive
same,Potency,[15],inactive
same,Potency,[16],inactive
same,Potency,[17],inactive
same,Potency,[18],inactive
